Experimental data reported in the supplement of paper PMC13380429.

Columns and labels:
[1] = system: Vero E6 infected with SARS-CoV-2; test: inhibition of SARS-CoV-2 cytopathic effect; higher = more antiviral protection, active = above 15; conditions: 48 h
[2] = system: Vero E6 infected with SARS-CoV-2; test: morphology score (similarity to uninfected cells); higher = more like uninfected cells; conditions: 24 h

SMILES	inhibition of SARS-CoV-2 cytopathic effect ([1]; 1 nM)	inhibition of SARS-CoV-2 cytopathic effect ([1]; 8.33 nM)	inhibition of SARS-CoV-2 cytopathic effect ([1]; 100 nM)	inhibition of SARS-CoV-2 cytopathic effect ([1]; 833.33 nM)	inhibition of SARS-CoV-2 cytopathic effect ([1]; 10000 nM)	morphology score [2]
CN(C)CCCOc1nn(Cc2ccccc2)c2ccccc12 [benzydamine]	1.21% (inactive)	2.44% (inactive)	2.33% (inactive)	0.09% (inactive)	-0.14% (inactive)	–
Cc1cccc2c1CC[C@H](CN1CCC(c3c(Cl)cccc3Cl)CC1)C[C@@H]2O	-2.92% (inactive)	0.72% (inactive)	4.25% (inactive)	1.11% (inactive)	-8.51% (inactive)	–
COc1ccc(OC)c(C(O)C(C)N)c1 (stereo unspecified) [methoxamine]	0.07% (inactive)	-0.09% (inactive)	1.61% (inactive)	3.81% (inactive)	0.66% (inactive)	–
O=C(OC(C(F)(F)F)C(F)(F)F)N1CCN(Cc2cccc(Oc3ccccc3)c2)CC1	3.59% (inactive)	4.7% (inactive)	3.33% (inactive)	3.51% (inactive)	2.77% (inactive)	–
O=C(O)c1cc(/N=N/c2ccc(O)c(C(=O)O)c2)ccc1O [olsalazine]	1.15% (inactive)	2.03% (inactive)	0.75% (inactive)	2.78% (inactive)	1.21% (inactive)	–
CCCC(=O)N1CCCN(c2nc(N)c3cc(OC)c(OC)cc3n2)CC1 [bunazosin]	-0.32% (inactive)	-1.38% (inactive)	1.21% (inactive)	0.02% (inactive)	0.07% (inactive)	–
CN1CCC(=C2c3ccccc3Sc3ccccc32)CC1 [pimethixene]	1.38% (inactive)	0.84% (inactive)	-0.63% (inactive)	-0.47% (inactive)	-3.2% (inactive)	–
CCCN1CCCC(c2cccc(O)c2)C1 (stereo in doubt) [preclamol]	-0.2% (inactive)	-0.3% (inactive)	0.42% (inactive)	1.02% (inactive)	-1.58% (inactive)	–
COC(=O)C1=C(C)NC(C)=C(C(=O)OC/C=C/c2ccccc2)C1c1cccc([N+](=O)[O-])c1 (stereo unspecified) [pranidipine]	1.87% (inactive)	0.47% (inactive)	-0.57% (inactive)	1.4% (inactive)	8.67% (inactive)	–
CN1CC2c3ccccc3Oc3ccc(Cl)cc3C2C1 (stereo unspecified) [asenapine]	1.23% (inactive)	-0.6% (inactive)	1.72% (inactive)	-0.01% (inactive)	6.35% (inactive)	–
C=C[C@]1(C)CC[C@@H](C(=C)C)C[C@H]1C(=C)C [beta-elemene]	2.14% (inactive)	1.03% (inactive)	0.39% (inactive)	0.7% (inactive)	0.82% (inactive)	–
Cc1sc2c(c1C)C(c1ccc(Cl)cc1)=N[C@@H](CC(=O)Nc1ccc(O)cc1)c1nnc(C)n1-2	1.01% (inactive)	0.43% (inactive)	-1.47% (inactive)	-3.68% (inactive)	-9.86% (inactive)	–
Cc1nc(C)c(-c2ccc(C3CCC(CC(=O)O)CC3)cc2)nc1C(N)=O (stereo unspecified)	5.02% (inactive)	2.17% (inactive)	0.91% (inactive)	3.12% (inactive)	-3.42% (inactive)	–
CCOC(=O)[C@H](CCc1ccccc1)N[C@@H](C)C(=O)N1[C@H](C(=O)O)C[C@@H]2CCC[C@@H]21 [ramipril]	-0.55% (inactive)	-0.01% (inactive)	-0.53% (inactive)	5.34% (inactive)	-2.38% (inactive)	–
CC(C)(c1ccc(O)cc1)c1ccc(O)cc1 [bisphenol-A]	3.73% (inactive)	8.2% (inactive)	2.75% (inactive)	1.31% (inactive)	4% (inactive)	–
C[C@]12CC[C@H]3[C@@H](CCC4=CC(=O)CC[C@@]43C)[C@@H]1CC[C@@H]2O (10 µM)	–	–	–	–	–	-0.0371
CC(=O)Oc1ccccc1C(=O)O [aspirin]	-5.74% (inactive)	-5.82% (inactive)	-7.3% (inactive)	-5.09% (inactive)	-12.8% (inactive)	–
CNc1nc(NCc2ccc(NS(C)(=O)=O)cc2Cl)cc(-c2ccccn2)n1	-1.79% (inactive)	-3% (inactive)	0.48% (inactive)	-2.53% (inactive)	2.16% (inactive)	–
CCC1(c2ccccc2)C(=O)N(COC)C(=O)N(COC)C1=O [eterobarb]	-0.71% (inactive)	0.82% (inactive)	-1.29% (inactive)	-0.57% (inactive)	0.84% (inactive)	–
CC(=O)SC[C@@H](Cc1ccccc1)C(=O)NCC(=O)OCc1ccccc1 (racemic) [racecadotril]	1.48% (inactive)	1.8% (inactive)	0.82% (inactive)	1.15% (inactive)	-5.3% (inactive)	–
Cc1cc(Nc2ncnc3ccc(-c4ccc(CNCCS(C)(=O)=O)o4)cc23)ccc1Oc1ccn2ncnc2c1 [HER2-Inhibitor-1]	2.32% (inactive)	3.23% (inactive)	-0.2% (inactive)	-2.65% (inactive)	3.1% (inactive)	–
Cc1cccc(N(C)C(=S)Oc2ccc3ccccc3c2)c1 [tolnaftate]	-0.91% (inactive)	0.08% (inactive)	-1.72% (inactive)	1.03% (inactive)	3.31% (inactive)	–
CCC[C@@H]1CC2=CC(=O)CC[C@]2(C)[C@H]2CC[C@@]3(C)[C@@H](CC[C@@]3(O)CCC(=O)O)[C@H]12	1.5% (inactive)	15.1% (active)	3.45% (inactive)	-4.91% (inactive)	1.68% (inactive)	–
O=C1c2ccccc2C(=O)C1c1ccc(Cl)cc1 [chlorindione]	-5.54% (inactive)	-6.24% (inactive)	-3.27% (inactive)	0.64% (inactive)	0.34% (inactive)	–
